# In PubChem BioAssay (Tox21):
# Where “and” joins values, the source holds several entries; their conditions need not be identical. Equal values may be shown once. Where a structure was tested more than once in an assay, its records may differ in their call. Calls of active or inactive are those of the source. Entries that show only a call come without a potency. Unless noted, calls follow the shape of the dose curve; as a rule, active = well fitted curve in the direction sought with a large enough effect in the repeat runs; inconclusive = weak or mixed curves; inactive = no such curve, though single readings can be large; an effect the other way counts as inactive or inconclusive.
# Key:
# [1] = qHTS assay to identify small molecule antagonists of the glucocorticoid receptor (GR) signaling pathway - cell viability counter screen (AID 720693); also: nearly all actives have a fitted effect of over 55% in size
# [2] = qHTS assay for identifying genotoxic compounds that show differential cytotoxicity against isogenic chicken DT40 cell lines with known DNA damage response pathways - Rev3 mutant cell line (AID 743014); also: nearly all actives have a fitted effect of over 55% in size; also: potency is read from the fitted curve at half-maximal effect
# [3] = qHTS assay for identifying genotoxic compounds that show differential cytotoxicity against isogenic chicken DT40 cell lines with known DNA damage response pathways - Rad54/Ku70 mutant cell line (AID 743015); also: nearly all actives have a fitted effect of over 60% in size; also: potency is read from the fitted curve at half-maximal effect
# [4] = qHTS assay to identify small molecule antagonists of the androgen receptor (AR) signaling pathway - cell viability counter screen (AID 743033; also: nearly all actives have a fitted effect of over 45% in size; also: potency is read from the fitted curve at half-maximal effect)
# [5] = molecular target: Androgen receptor (Homo sapiens) (UniProt P10275); experiment: qHTS assay to identify small molecule agonists of the androgen receptor (AR) signaling pathway (AID 743036; active = well fitted activation curve with a large enough effect in the signal ratio in the repeat runs, with a control signal flat, not every such curve was filed as active; inconclusive = weak or mixed curves, or effect the other way; inactive = no such curve, though single readings can be large or run the other way; the % refers to the signal ratio)
# Summary of the method: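 Agonist activity was scored by beta-lactamase reporter fluorescence in stably transfected HEK293 cells exposed to compounds for 16 h at 37C and 5% CO2. Substrate loading took 2 h at room temperature.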
# [6] = molecular target: Androgen receptor (Homo sapiens) (UniProt P10275); experiment: qHTS assay to identify small molecule agonists of the androgen receptor (AR) signaling pathway using the MDA cell line (AID 743040; also: nearly all actives have a fitted effect of over 20% in size); conditions: MDA-kb2 AR-luc cells, MMTV luciferase, 16 h; activity change: at 70.3 µM (top of the series), stronger effect = higher value
# Summary of the method: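 Luciferase read-out, ONE-Glo, 30 min RT. Cells: MDA-kb2 AR-luc, MMTV promoter with AR and GR response elements. Compound exposure 16 h, 37C, 0% CO2, after 5 h pre-incubation. qHTS agonist mode.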
# [7] = qHTS assay to identify small molecule antagonists of the androgen receptor (AR) signaling pathway using the MDA cell line - cell viability counter screen (AID 743041; also: nearly all actives have a fitted effect of over 45% in size)
# Summary of the method: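 Cytotoxicity counter screen: MDA-kb2 AR-luc cells, compound + R1881, 16 h, 37C, 0% CO2; CellTiter-Fluor added at 15.5 h, fluorescence read after 30 min.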
# [8] = molecular target: Androgen receptor (Homo sapiens) (UniProt P10275); experiment: qHTS assay to identify small molecule antagonists of the androgen receptor (AR) signaling pathway using the MDA cell line (AID 743042; also: nearly all actives have a fitted effect of over 55% in size; also: potency is read from the fitted curve at half-maximal effect)
# Summary of the method: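 MDA-kb2 breast carcinoma cells carrying MMTV-luciferase (AR/GR responsive) were co-treated with compounds and the agonist R1881 for 16 h at 37C. Inhibition read as ONE-Glo luminescence; CellTiter-Fluor fluorescence measured in parallel for cytotoxicity.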
# [9] = qHTS assay to identify small molecule antagonists of the thyroid receptor (TR) signaling pathway - cell viability counter screen (AID 743064); also: nearly all actives have a fitted effect of over 50% in size; also: potency is read from the fitted curve at half-maximal effect
# Summary of the method: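 Same-well viability check: GH3.TRE-Luc cells stimulated with 1 nM T3 alongside test compound for 23.5 h, followed by CellTiter-Fluor fluorescence.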
# [10] = tested on: thyroid hormone receptor (rat, GH3 cells); experiment: qHTS assay to identify small molecule agonists of the thyroid receptor (TR) signaling pathway (AID 743066; calls by dose curve)
# [11] = molecular target: Estrogen receptor (Homo sapiens) (UniProt P03372); experiment: qHTS assay to identify small molecule antagonists of the estrogen receptor alpha (ER-alpha) signaling pathway (AID 743069; active = well fitted curve in the direction sought with a large enough effect in the signal ratio in the repeat runs, not every such curve was filed as active; inconclusive = weak or mixed curves, or effect the other way; inactive = no such curve, though single readings can be large or run the other way; the % refers to the signal ratio; also: potency is read from the fitted curve at half-maximal effect)
# Summary of the method: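 Beta-lactamase FRET fluorescence is read after 2 hr at room temperature with LiveBLAzer B/G substrate. Before that, ER-alpha-bla HEK293 cells sit 4 hr after plating, then receive compound plus 17beta-estradiol and incubate 18 hr at 37C.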
# [12] = qHTS assay to identify small molecule antagonists of the estrogen receptor alpha (ER-alpha) signaling pathway - cell viability counter screen (AID 743074; calls by dose curve;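 also: HEK293 cells carrying ER-alpha-UAS-bla reporter stimulated with 17beta-estradiol; nearly all actives have a fitted effect of over 45% in size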)
# [13] = molecular target: Estrogen receptor (Homo sapiens) (UniProt P03372); experiment: qHTS assay to identify small molecule agonists of the estrogen receptor alpha (ER-alpha) signaling pathway (AID 743075; calls by dose curve;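 also: HEK293 GripTite cells with ER-alpha and UAS-driven beta-lactamase reporter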)
# [14] = molecular target: Estrogen receptor (Homo sapiens) (UniProt P03372); experiment: qHTS assay to identify small molecule agonists of the estrogen receptor alpha (ER-alpha) signaling pathway using the BG1 cell line (AID 743079); also: nearly all actives have a fitted effect of over 20% in size; also: potency is read from the fitted curve at half-maximal effect
# [15] = qHTS assay to identify small molecule antagonists of the estrogen receptor alpha (ER-alpha) signaling pathway using the BG1 cell line (AID 743080; calls by dose curve;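 also: BG1 cells stimulated with 17beta-estradiol alongside compound; nearly all actives have a fitted effect of over 25% in size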; also: potency is read from the fitted curve at half-maximal effect)
# Summary of the method: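 BG1-Luc-4E2 cells (endogenous full-length ER-alpha, stable 4×ERE-luciferase) were starved 5 days in phenol-red-free medium with 10% charcoal-stripped FBS, plated 24 h, then given compound plus 17beta-estradiol for 21.5 h at 37 C; ONE-Glo luminescence read after 30 min.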
# [16] = qHTS assay to identify small molecule antagonists of the estrogen receptor alpha (ER-alpha) signaling pathway using the BG1 cell line - cell viability counter screen (AID 743081);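 also: compound given together with 17beta-estradiol as the ER stimulus; nearly all actives have a fitted effect of over 45% in size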; also: potency is read from the fitted curve at half-maximal effect
# Aromatase (Homo sapiens) = Aromatase (Homo sapiens) (UniProt P11511); experiment: qHTS assay to identify aromatase inhibitors (AID 743083); also: nearly all actives have a fitted effect of over 55% in size; also: potency is read from the fitted curve at half-maximal effect
# [17] = qHTS assay for identifying genotoxic compounds that show differential cytotoxicity against isogenic chicken DT40 cell lines with known DNA damage response pathways - wild type cell line (AID 743012); also: nearly all actives have a fitted effect of over 60% in size; also: potency is read from the fitted curve at half-maximal effect
# Summary of the method: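 CellTiter-Glo luminescence readout of viability in wild type DT40 cells after 40 h compound exposure at 37 C/5% CO2; 300 cells/well; reagent incubated 30 min at room temperature before reading.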
# [18] = qHTS assay to identify small molecule antagonists of the thyroid receptor (TR) signaling pathway (AID 743065); also: nearly all actives have a fitted effect of over 55% in size; also: potency is read from the fitted curve at half-maximal effect
# Summary of the method: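 GH3.TRE-Luc rat pituitary cells (two TREs driving luciferase) were dosed with compound, then stimulated with 1 nM T3 (final) for 23.5 h at 37 C. ONE-Glo luminescence was the read-out, with CellTiter-Fluor fluorescence as the cytotoxicity counter-screen.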
# [19] = molecular target: Androgen receptor (Homo sapiens) (UniProt P10275); experiment: qHTS assay to identify small molecule antagonists of the androgen receptor (AR) signaling pathway (AID 743035; active = well fitted inhibition curve with a large enough effect in the signal ratio in the repeat runs, not every such curve was filed as active; inconclusive = weak or mixed curves, or effect the other way; inactive = no such curve, though single readings can be large or run the other way; the % refers to the signal ratio)
# Summary of the method: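 AR-bla HEK293 reporter cells; 4 h settle at 37C/5% CO2; compound + R1881 agonist, 16 h at 37C; LiveBLAzer B/G FRET substrate 2 h RT; fluorescence intensity read. qHTS format.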
# Sequence of Androgen receptor (Homo sapiens) (P10275 whole entry, looked up): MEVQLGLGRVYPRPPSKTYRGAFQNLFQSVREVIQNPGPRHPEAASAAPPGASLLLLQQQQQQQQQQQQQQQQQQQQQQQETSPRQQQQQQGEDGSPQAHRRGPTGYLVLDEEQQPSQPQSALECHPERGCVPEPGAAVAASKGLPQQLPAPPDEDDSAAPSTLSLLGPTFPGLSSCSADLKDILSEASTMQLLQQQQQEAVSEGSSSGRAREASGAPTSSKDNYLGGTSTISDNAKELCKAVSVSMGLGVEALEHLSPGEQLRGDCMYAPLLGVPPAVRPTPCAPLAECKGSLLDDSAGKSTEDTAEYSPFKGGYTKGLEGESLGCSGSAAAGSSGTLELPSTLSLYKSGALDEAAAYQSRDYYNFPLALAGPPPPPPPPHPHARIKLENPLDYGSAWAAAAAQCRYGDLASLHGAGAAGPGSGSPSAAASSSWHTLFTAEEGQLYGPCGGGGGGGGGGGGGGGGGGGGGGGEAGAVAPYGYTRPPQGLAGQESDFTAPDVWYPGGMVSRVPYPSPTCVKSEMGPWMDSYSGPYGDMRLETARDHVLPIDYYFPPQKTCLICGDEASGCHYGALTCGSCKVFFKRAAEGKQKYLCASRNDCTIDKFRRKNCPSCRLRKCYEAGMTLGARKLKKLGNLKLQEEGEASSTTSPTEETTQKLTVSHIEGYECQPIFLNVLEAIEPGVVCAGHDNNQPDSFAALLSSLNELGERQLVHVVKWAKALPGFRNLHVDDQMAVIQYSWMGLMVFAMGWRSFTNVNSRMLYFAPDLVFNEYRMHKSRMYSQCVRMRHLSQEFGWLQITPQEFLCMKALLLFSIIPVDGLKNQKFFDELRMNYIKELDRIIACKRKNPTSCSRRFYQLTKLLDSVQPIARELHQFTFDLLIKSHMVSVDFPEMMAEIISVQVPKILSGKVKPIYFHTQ
# Sequence of Estrogen receptor (Homo sapiens) (P03372 whole entry, looked up): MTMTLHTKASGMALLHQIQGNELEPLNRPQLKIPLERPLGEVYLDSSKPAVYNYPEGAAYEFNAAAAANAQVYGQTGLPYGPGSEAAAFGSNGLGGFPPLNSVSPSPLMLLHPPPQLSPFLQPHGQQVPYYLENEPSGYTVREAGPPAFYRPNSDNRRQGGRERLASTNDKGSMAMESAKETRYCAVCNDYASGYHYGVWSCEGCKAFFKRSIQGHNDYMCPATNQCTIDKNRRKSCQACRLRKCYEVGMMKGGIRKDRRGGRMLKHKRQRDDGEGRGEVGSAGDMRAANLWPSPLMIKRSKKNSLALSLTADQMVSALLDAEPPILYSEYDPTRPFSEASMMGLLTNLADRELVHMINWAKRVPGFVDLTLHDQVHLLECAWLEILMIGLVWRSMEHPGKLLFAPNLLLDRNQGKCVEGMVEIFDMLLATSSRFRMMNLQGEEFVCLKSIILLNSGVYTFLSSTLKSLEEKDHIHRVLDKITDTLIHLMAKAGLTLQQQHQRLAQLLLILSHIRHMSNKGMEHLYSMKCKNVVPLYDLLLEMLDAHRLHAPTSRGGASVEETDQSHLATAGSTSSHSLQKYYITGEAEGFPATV
# Sequence of Aromatase (Homo sapiens) (P11511 whole entry, looked up): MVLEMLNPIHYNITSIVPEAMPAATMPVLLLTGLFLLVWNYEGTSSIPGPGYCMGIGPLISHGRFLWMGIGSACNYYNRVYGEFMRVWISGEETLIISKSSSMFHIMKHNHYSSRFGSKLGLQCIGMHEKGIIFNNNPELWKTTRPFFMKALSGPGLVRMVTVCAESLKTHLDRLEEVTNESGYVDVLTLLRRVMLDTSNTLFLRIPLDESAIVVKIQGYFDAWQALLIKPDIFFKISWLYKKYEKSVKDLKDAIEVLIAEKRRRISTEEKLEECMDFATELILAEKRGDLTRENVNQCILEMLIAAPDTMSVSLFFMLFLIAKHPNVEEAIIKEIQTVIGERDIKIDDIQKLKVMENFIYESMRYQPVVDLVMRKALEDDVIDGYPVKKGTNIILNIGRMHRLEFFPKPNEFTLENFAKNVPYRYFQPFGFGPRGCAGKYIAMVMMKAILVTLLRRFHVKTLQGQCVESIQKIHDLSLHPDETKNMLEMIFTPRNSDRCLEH
Structure (SMILES),Potency [1],Potency [2],Potency [3],Potency [4],Potency [5],Potency [6],Potency [7],Potency [8],Potency [9],Potency [10],Potency [11],Potency [12],Potency [13],Potency [14],Potency [15],Potency [16],Potency (Aromatase (Homo sapiens)),Potency [17],Potency [18],Potency [19]
O=[N+]([O-])c1c(Cl)c(Cl)c(Cl)c(Cl)c1Cl,inactive,inactive,inactive and 61.1 µM (active),inactive,inactive,inactive,inactive,inactive and 43.3 µM (active),54.5 µM (active),inactive,inactive,inactive,inactive,inactive,inactive,inactive,inactive and 61.1 µM (active),,,
CCOc1cc(Oc2ccc(C(F)(F)F)cc2Cl)ccc1[N+](=O)[O-],inactive,inactive,54.5 µM (active),inactive,,,inactive,,,inactive,inactive,inactive,inactive,,31 µM (active),inactive,inactive,54.5 µM (active),,
CCC(C)c1cc([N+](=O)[O-])cc([N+](=O)[O-])c1O (stereo not given),inactive,inactive and 30.6 µM (active),inactive and 27.3 µM (active),inactive and 19.5 µM (active),,,,,27.3 µM (active),inactive,inactive and 6.92 µM [inhibitor] (active),inactive,inactive,inactive,inactive,inactive and 4.86 µM (active),inactive and 30.6 µM (active),inactive and 27.3 µM (active),,
Cc1cc(C)cc(C)c1,inactive,inactive,inactive,inactive,,,inactive,,inactive,inactive,,inactive,,,,inactive,,inactive,,
Oc1cc(Cl)c(Cl)cc1Cl,inactive,inactive and 68.6 µM (active),inactive and 61.1 µM (active),inactive,,,inactive,,inactive,inactive,,inactive,,,,inactive,inactive,,inactive,
Oc1ccc(-c2ccccc2)cc1,inactive,60.3 µM (active),inactive,inactive,,,inactive,,,inactive,inactive,inactive,,,,inactive,inactive,inactive,,
C1=Cc2cccc3cccc1c23,inactive,60.1 µM (active),inactive,inactive,,,inactive,,inactive,inactive,,inactive,,,,inactive,inactive,inactive,,
NCc1cccnc1,inactive,inactive,inactive,inactive,,,inactive,,inactive,inactive,inactive,inactive,inactive,inactive,inactive,inactive,inactive,,inactive,
CCCCCCCCCCCOC(=O)c1ccccc1C(=O)OCCCCCCCCCCC,inactive,inactive,inactive,inactive,,,inactive,,inactive,inactive,inactive,inactive,inactive,26.6 µM (active) and inactive,inactive,inactive,inactive,,inactive,
S=C1NCCN1,inactive,inactive,inactive,inactive,,,inactive,,,inactive,,inactive,,,,inactive,inactive,inactive,,
COP(=O)(OC)OC,inactive,inactive,inactive,inactive,inactive,inactive,inactive,inactive,inactive,inactive,inactive,,inactive,inactive,inactive,inactive,inactive,,,inactive
CCCCNC(=O)n1c(NC(=O)OC)nc2ccccc21,inactive,5.42 µM (active) and 6.86 µM (active),6.82 µM (active) and 8.63 µM (active),,inactive,inactive,inactive,inactive,,inactive,inactive,inactive,inactive,34.4 µM (active),inactive,inactive,inactive,9.64 µM (active) and 8.63 µM (active),7.66 µM (active) and 8.63 µM (active),
C=CCN(CC=C)C(=O)C(Cl)Cl,inactive,inactive,inactive,inactive,,,inactive,,inactive,inactive,,inactive,,,,inactive,inactive,inactive,,
CCOc1cc(C=O)ccc1O,inactive,inactive,inactive,inactive,,,inactive,,inactive,inactive,,inactive,,,,inactive,,inactive,,
Nc1ccc(-c2ccc(N)c(N)c2)cc1N,inactive,60.9 µM (active) and 12.2 µM (active),68.4 µM (active) and 12.2 µM (active),inactive,,,,,,,,inactive,,,,inactive,6.09 µM (active) and inactive,60.9 µM (active) and 9.69 µM (active),,
CCCCCc1cc(O)cc(O)c1,inactive,inactive,,inactive,,,inactive,,inactive,inactive,,inactive,,,,inactive,inactive,inactive,,
CCOCN(C(=O)CCl)c1c(C)cccc1CC,inactive,7.27 µM (active) and 6.11 µM (active),20.5 µM (active) and 7.7 µM (active),inactive,,,inactive,,inactive,inactive,24.5 µM [inconclusive] (active),inactive,inactive,inactive,inactive,inactive,28.9 µM (active) and 54.5 µM (active),,64.8 µM (active) and 61.1 µM (active),
